From PubChem BioAssay (NCATS)
Results filed as inconclusive are left out. The source made the active and inactive calls. The call rests on the fitted dose curve; in most records, active means well fitted curve in the direction sought with a large enough effect; inconclusive means small, poorly fitted or top-dose-only effect, or another doubt; inactive means no such curve, though single readings can be large; an effect the other way counts as inactive or inconclusive.

What was measured:
[1] = qHTS for ATAD5 Agonist screened against the NCATS CANVASS Library (AID 1347367); conditions: HEK293T ATAD5-luciferase reporter, luminescence, 16 h; series mostly up to 46.1 µM
In short: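 Step one plated reporter cells and let them acclimate 5hr. Step two pinned compounds with MMS as positive and 0.46% DMSO as negative control. After 16hr incubation, fluorescence viability then luminescence were read.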

[2] = G06 Cancer Cell Toxicity qHTS against the NCATS CANVASS Library (AID 1347368); conditions: G06 dog glioma cells, viability ATP luminescence, 72 h; series mostly up to 46.1 µM
In short: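 Cytotoxicity toward canine glioma G06 cells is scored from cellular ATP via luminescence after 72 hr compound exposure at 500 cells/well.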

[3] = MCF7 Cancer Cell Toxicity qHTS against the NCATS CANVASS Library (AID 1347369); conditions: MCF7 viability, ATP luminescence (CellTiter-Glo), 72 h; at 46 µM (top of the series)
In short: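 Cytotoxicity is measured by ATP content: MCF7 cells at 500 per well receive an 11-point compound series and, after 72 hr at 37C, are lysed with CellTiterGlo for luminescence.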

[4] = qHTS for ATAD5 Antagonist screened against the NCATS CANVASS Library (AID 1347370); conditions: HEK293T-ATAD5-luc, 5-FUrd stimulated, luminescence, 16 h; series mostly up to 46.1 µM
In short: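 HEK293T cells with a stably integrated ATAD5-controlled luciferase reporter were exposed to compounds (11-pt) alongside 10 uM 5-fluorouridine as ATAD5 stabilizer for 16hr at 37C. Viability was read by CellTiter-Fluor fluorescence, then ATAD5 by luminescence.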

[5] = J3T Cancer Cell Toxicity qHTS against the NCATS CANVASS Library (AID 1347371); conditions: J3T dog glioma viability, ATP luminescence, 72 h; series mostly up to 46.1 µM
In short: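 Viability of the J3T glioma line from dog is scored by ATP luminescence after a 72 hr incubation with natural products.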

[6] = target: Nuclear receptor subfamily 1 group I member 3 (Homo sapiens) (UniProt Q14994); experiment: qHTS for Constitutive Androstane Receptor (CAR) Antagonist screened against the NCATS CANVASS Library (AID 1347372); conditions: HepG2-hCAR-CYP2B6 luciferase, CITCO-stimulated antagonist mode; series mostly up to 46.1 µM
In short: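 HepG2 cells stably carrying hCAR and a CYP2B6-2.2kb luciferase reporter were exposed to compounds plus 50 nM CITCO for 24hr at 37C. CAR activity was read by ONE-Glo luminescence, with viability measured first by CellTiter-Fluor.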

[7] = target: Nuclear receptor subfamily 1 group I member 3 (Homo sapiens) (UniProt Q14994); experiment: qHTS for Constitutive Androstane Receptor (CAR) Agonist screened against the NCATS CANVASS Library (AID 1347373); conditions: HepG2-hCAR-CYP2B6 luciferase reporter, ONE-Glo luminescence; series mostly up to 46.1 µM
In short: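 CAR agonism is scored as CYP2B6-promoter luciferase induction in a double-stable transfected HepG2 line, where 1.5uM PK11195 is included in each well. Compounds were tested over a 24hr exposure.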

[8] = qHTS for Hypoxia signaling pathway (HIF-1) antagonists against the NCATS CANVASS Library (AID 1347374); conditions: HRE-bla ME-180 cells, HIF-1 beta-lactamase reporter, CoCl2; series mostly up to 38.3 µM
In short: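 HRE-bla ME-180 cells (2,000/well, 0.5% dialyzed FBS) were pre-incubated 5 h, then given an 11-point compound series plus CoCl2 (60 uM solution as added) for 17 h at 37C. CCF4 β-lactamase read (ex 405, em 460/530 nm) after 2 h at RT.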

[9] = qHTS for Hypoxia signaling pathway (HIF-1) agonists against the NCATS CANVASS Library (AID 1347375); conditions: HRE-bla ME-180 cells, HIF-1 beta-lactamase reporter, 17 h; series mostly up to 38.3 µM
In short: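 Inducers of HIF-1 signaling were detected in ME-180 cells bearing an HRE-driven beta-lactamase reporter after 17 h compound exposure. Activity came from CCF4-AM FRET emission ratio (460/530 nm) in qHTS format.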

[10] = 10-beta competent E. coli microbial cell viability qHTS against the NCATS CANVASS Library (AID 1347376); conditions: E. coli 10-beta viability, BacTiter-Glo ATP luminescence, overnight; series mostly up to 46.1 µM
In short: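 Cytotoxicity toward competent E. coli is scored from cellular ATP content via BacTiter-Glo luminescence following overnight compound exposure at 37C, 5% CO2.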

[11] = DH5-alpha competent E. coli microbial cell viability qHTS against the NCATS CANVASS Library (AID 1347377); conditions: BacTiter-Glo ATP luminescence, overnight; series mostly up to 46.1 µM
In short: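 Cell viability of competent DH5-alpha E. coli is scored from ATP content by luminescence. Cells sit overnight at 37C with compound across an 11-point concentration series.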

[12] = qHTS for H2AX Agonists against the NCATS CANVASS Library (AID 1347378); conditions: CHO-K1 H2AX phosphorylation, HTRF TR-FRET, 3 h; series mostly up to 76.9 µM
In short: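 Following overnight seeding, CHO-K1 cells are incubated with a concentration series of compound for 3 hr at 37C (final DMSO 0.76%). Cells are then lysed, detection antibodies added, and emission ratio 665/620 nm recorded after 24 hr at room temperature.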

[13] = qHTS for Inflammasome Signaling Inhibitors: IL-1-beta AlphaLISA screen against the NCATS CANVASS Library (AID 1347379); conditions: THP-1 LPS/ATP, IL-1B AlphaLISA secretion, 16 h; series mostly up to 57.5 µM
In short: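 Human THP-1 cells were pretreated 1 hr at 37 °C with compounds (up to 57.5 uM final), then stimulated with LPS (250 ng/mL final) and ATP (1.25 mM final). Secreted IL-1B was read by AlphaLISA after 16 hr.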

[14] = qHTS for Antimalaria activity screened against the NCATS CANVASS Library (AID 1347380); conditions: P. falciparum Dd2 growth, SYBR Green fluorescence, 72 h; series mostly up to 28.7 µM
In short: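 Growth inhibition of asexual erythrocytic P. falciparum Dd2 was quantified by SYBR Green DNA staining. Cultures grew 72 h with compound (11-point series) in hypoxic gas at 37C; lysis and staining lasted 18 h.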

[15] = Inflammasome Signaling qHTS Counterscreen: IL-1-beta AlphaLISA counterscreen against the NCATS CANVASS Library (AID 1347381); conditions: Purified IL-1beta AlphaLISA signal interference counterscreen; series mostly up to 57.5 µM
In short: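 To flag interference with the AlphaLISA read-out, a known amount of purified IL-1-beta (4 pg) replaced cell supernatant. Detection used anti-IL-1-beta acceptor beads, biotinylated antibody and streptavidin donor beads at room temperature.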

[16] = Cytotoxicity qHTS for assessment of Hepg2 cells membrane integrity screened against the NCATS CANVASS Library (AID 1347387); conditions: HepG2 LDH release (CytoTox-ONE) fluorescence, 5 h; series mostly up to 46.1 µM
In short: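 Fluorescence proportional to lysed-cell number, from LDH leaking out of HepG2 cells exposed 5 hr at 37C to 0.59 nM - 46 uM compound (11-point qHTS), is measured after 10 min with CytoTox-ONE.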

[17] = qHTS assay for small molecule disruptors of mitochondrial membrane potential screened against the NCATS CANVASS Library (AID 1347389); conditions: HepG2 mitochondrial membrane potential, m-MPI red/green ratio, 1.5 h; series mostly up to 46.1 µM
In short: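 Compounds tested in 11-point qHTS series on HepG2 cells for 1 hr; membrane-potential dye added for 30 min at 37C. Lower red-to-green ratio indicates loss of potential.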

[18] = Secretion counterscreen for inhibitors of the SERCaMP assay screened against the NCATS CANVASS Library (AID 1347390); conditions: SH-SY5Y constitutive GLuc secretion, luminescence, 20 h; series mostly up to 76.6 µM
In short: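 Counterscreen identifying compounds that disrupt secretion, using SH-SY5Y cells with a constitutively secreted Gaussia luciferase reporter. A 20 h compound exposure (top 77 uM) precedes luminescent detection with coelenterazine.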

[19] = qHTS for activators of Nrf2/ARE signaling pathway screened against the NCATS CANVASS Library (AID 1347391); conditions: ARE-bla HepG2, beta-lactamase reporter, 16 h; series mostly up to 46.1 µM
In short: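 Cells carrying an ARE-driven beta-lactamase reporter (HepG2 background) are dosed for 16 h, then stained with CCF4. Cell viability in the same wells is measured by CellTiter-Glo luminescence.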

[20] = qHTS for activators of dead-cell proteases activity screened against the NCATS CANVASS Library (AID 1347392); conditions: HepG2 cytotoxicity, dead-cell protease luminescence, 5 h; series mostly up to 46.1 µM
In short: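 HepG2 cells (2000/well) attached 18 h at 37C, then exposed 5 h to compounds (11-point qHTS). Dead-cell protease activity read as luminescence from cell-impermeant AAF-aminoluciferin substrate after 15 min at room temperature.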

Measured: outcome

Nuclear receptor subfamily 1 group I member 3 (Homo sapiens), sequence (Q14994 whole entry, looked up): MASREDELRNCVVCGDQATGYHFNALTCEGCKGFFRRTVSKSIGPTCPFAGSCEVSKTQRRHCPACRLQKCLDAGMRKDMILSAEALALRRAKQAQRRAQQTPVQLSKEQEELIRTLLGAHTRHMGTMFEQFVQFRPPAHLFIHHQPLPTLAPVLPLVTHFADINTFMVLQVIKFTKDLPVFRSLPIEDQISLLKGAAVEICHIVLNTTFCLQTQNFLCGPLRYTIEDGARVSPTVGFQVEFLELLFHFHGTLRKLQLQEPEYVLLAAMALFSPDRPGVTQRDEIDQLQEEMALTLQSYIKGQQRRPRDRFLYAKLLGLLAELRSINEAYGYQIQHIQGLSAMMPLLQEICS

CN(C)CCc1c[nH]c2ccccc12
inactive: all assays above
